These results are taken from the supplement of paper PMC6992640.

Structures can show the parent of a compound that is named as a salt.

The subject of this experiment is WHIM30 (cells of a triple-negative basal-like breast cancer xenograft). Put plainly: cell viability of combination (% of vehicle); higher = less cytotoxic. Particulars: 1 µM; 72 h; partner dose: 10 nM. The protocol:
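PDX cells were treated for 72 h with each drug at 1 µM plus carfilzomib (10 nM; 100 nM for WHIM2). Luciferase viability is expressed as percent of vehicle.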
`CC(C)CC(NC(=O)C(CCc1ccccc1)NC(=O)CN1CCOCC1)C(=O)NC(Cc1ccccc1)C(=O)NC(CC(C)C)C(=O)C1(C)CO1` (stereo not given) [Carfilzomib (PR-171)] + CC(C)C[C@H](NC(=O)[C@H](CCc1ccccc1)NC(=O)CN1CCOCC1)C(=O)N[C@@H](Cc1ccccc1)C(=O)N[C@@H](CC(C)C)C(=O)[C@@]1(C)CO1 [Carfilzomib]: the “cell viability of combination” value was found to be 9.47.
The result for `C#Cc1cccc(Nc2ncnc3cc(OCCOC)c(OCCOC)cc23)c1.Cl` [Erlotinib Hydrochloride] + CC(C)C[C@H](NC(=O)[C@H](CCc1ccccc1)NC(=O)CN1CCOCC1)C(=O)N[C@@H](Cc1ccccc1)C(=O)N[C@@H](CC(C)C)C(=O)[C@@]1(C)CO1 [Carfilzomib] reads 26.3; that for `Clc1ccc(C(Cn2ccnc2)OCc2ccc(Sc3ccccc3)cc2)c(Cl)c1.O=[N+]([O-])O` (stereo not given) [Fenticonazole Nitrate] + CC(C)C[C@H](NC(=O)[C@H](CCc1ccccc1)NC(=O)CN1CCOCC1)C(=O)N[C@@H](Cc1ccccc1)C(=O)N[C@@H](CC(C)C)C(=O)[C@@]1(C)CO1 [Carfilzomib], 21.1; that for `CCCCc1oc2ccc(NS(C)(=O)=O)cc2c1C(=O)c1ccc(OCCCN(CCCC)CCCC)cc1` [Dronedarone] + CC(C)C[C@H](NC(=O)[C@H](CCc1ccccc1)NC(=O)CN1CCOCC1)C(=O)N[C@@H](Cc1ccccc1)C(=O)N[C@@H](CC(C)C)C(=O)[C@@]1(C)CO1 [Carfilzomib], 19.
The result for `COc1cc2nccc(Oc3ccc(NC(=O)Nc4cc(C)on4)c(Cl)c3)c2cc1OC` [Tivozanib (AV-951)] + CC(C)C[C@H](NC(=O)[C@H](CCc1ccccc1)NC(=O)CN1CCOCC1)C(=O)N[C@@H](Cc1ccccc1)C(=O)N[C@@H](CC(C)C)C(=O)[C@@]1(C)CO1 [Carfilzomib] reads 18.1; that for `CC1(COc2ccc3c(c2)ncn3-c2ccc3cccc(N4CCC(N)CC4)c3n2)COC1` + CC(C)C[C@H](NC(=O)[C@H](CCc1ccccc1)NC(=O)CN1CCOCC1)C(=O)N[C@@H](Cc1ccccc1)C(=O)N[C@@H](CC(C)C)C(=O)[C@@]1(C)CO1 [Carfilzomib], 64.3.
In the case of `CC[C@@]1(O)C(=O)OCc2c1cc1n(c2=O)Cc2cc3c(CN(C)C)c(O)ccc3nc2-1` [Topotecan] + CC(C)C[C@H](NC(=O)[C@H](CCc1ccccc1)NC(=O)CN1CCOCC1)C(=O)N[C@@H](Cc1ccccc1)C(=O)N[C@@H](CC(C)C)C(=O)[C@@]1(C)CO1 [Carfilzomib], the “cell viability of combination” value stood at 7.16.
In the case of `CCCSc1nc(NC2CC2c2ccc(F)c(F)c2)c2nnn(C3CC(OCCO)C(O)C3O)c2n1` (stereo not given) [Ticagrelor] + CC(C)C[C@H](NC(=O)[C@H](CCc1ccccc1)NC(=O)CN1CCOCC1)C(=O)N[C@@H](Cc1ccccc1)C(=O)N[C@@H](CC(C)C)C(=O)[C@@]1(C)CO1 [Carfilzomib] it was 14.4; in that of `N.N.O=C([O-])C1(C(=O)[O-])CCC1.[Pt+2]` [Carboplatin] + CC(C)C[C@H](NC(=O)[C@H](CCc1ccccc1)NC(=O)CN1CCOCC1)C(=O)N[C@@H](Cc1ccccc1)C(=O)N[C@@H](CC(C)C)C(=O)[C@@]1(C)CO1 [Carfilzomib], 22.9; in that of `CC[C@@]1(O)C(=O)OCc2c1cc1n(c2=O)Cc2cc3c(CN(C)C)c(O)ccc3nc2-1.Cl` [Topotecan HCl] + CC(C)C[C@H](NC(=O)[C@H](CCc1ccccc1)NC(=O)CN1CCOCC1)C(=O)N[C@@H](Cc1ccccc1)C(=O)N[C@@H](CC(C)C)C(=O)[C@@]1(C)CO1 [Carfilzomib], 7.58.
In the case of `CCCCc1oc2ccc(NS(C)(=O)=O)cc2c1C(=O)c1ccc(OCCCN(CCCC)CCCC)cc1.Cl` [Dronedarone HCl] + CC(C)C[C@H](NC(=O)[C@H](CCc1ccccc1)NC(=O)CN1CCOCC1)C(=O)N[C@@H](Cc1ccccc1)C(=O)N[C@@H](CC(C)C)C(=O)[C@@]1(C)CO1 [Carfilzomib] it was 12.7.
The result for `Cn1cnc2c(F)c(Nc3ccc(Br)cc3F)c(C(=O)NOCCO)cc21` + CC(C)C[C@H](NC(=O)[C@H](CCc1ccccc1)NC(=O)CN1CCOCC1)C(=O)N[C@@H](Cc1ccccc1)C(=O)N[C@@H](CC(C)C)C(=O)[C@@]1(C)CO1 [Carfilzomib] reads 36.1.
Take `C=CC(=O)Nc1cc(Nc2nccc(-c3cn(C)c4ccccc34)n2)c(OC)cc1N(C)CCN(C)C` + CC(C)C[C@H](NC(=O)[C@H](CCc1ccccc1)NC(=O)CN1CCOCC1)C(=O)N[C@@H](Cc1ccccc1)C(=O)N[C@@H](CC(C)C)C(=O)[C@@]1(C)CO1 [Carfilzomib]: the “cell viability of combination” value came out at 17.5.
The result for `CCOC(=O)c1c(CSc2ccccc2)n(C)c2cc(Br)c(O)c(CN(C)C)c12.Cl` [Arbidol HCl] + CC(C)C[C@H](NC(=O)[C@H](CCc1ccccc1)NC(=O)CN1CCOCC1)C(=O)N[C@@H](Cc1ccccc1)C(=O)N[C@@H](CC(C)C)C(=O)[C@@]1(C)CO1 [Carfilzomib] reads 22.
The result for `Cl.OC(c1cc(C(F)(F)F)nc2c(C(F)(F)F)cccc12)C1CCCCN1` (stereo not given) [Mefloquine hydrochloride] + CC(C)C[C@H](NC(=O)[C@H](CCc1ccccc1)NC(=O)CN1CCOCC1)C(=O)N[C@@H](Cc1ccccc1)C(=O)N[C@@H](CC(C)C)C(=O)[C@@]1(C)CO1 [Carfilzomib] reads 20.3; that for `CC(C)CC(NC(=O)CNC(=O)c1cc(Cl)ccc1Cl)B(O)O` (stereo not given) + CC(C)C[C@H](NC(=O)[C@H](CCc1ccccc1)NC(=O)CN1CCOCC1)C(=O)N[C@@H](Cc1ccccc1)C(=O)N[C@@H](CC(C)C)C(=O)[C@@]1(C)CO1 [Carfilzomib], 9.5; that for `CC(O)C(=O)O.CC(O)C(=O)O.CN1CCN(c2ccc3c(c2)NC(=C2C(=O)N=c4cccc(F)c4=C2N)N3)CC1` [Dovitinib Dilactic acid] + CC(C)C[C@H](NC(=O)[C@H](CCc1ccccc1)NC(=O)CN1CCOCC1)C(=O)N[C@@H](Cc1ccccc1)C(=O)N[C@@H](CC(C)C)C(=O)[C@@]1(C)CO1 [Carfilzomib], 32.1.
In the case of `CNC(=O)c1cc(Oc2ccc(NC(=O)Nc3ccc(Cl)c(C(F)(F)F)c3)c(F)c2)ccn1` [Regorafenib] + CC(C)C[C@H](NC(=O)[C@H](CCc1ccccc1)NC(=O)CN1CCOCC1)C(=O)N[C@@H](Cc1ccccc1)C(=O)N[C@@H](CC(C)C)C(=O)[C@@]1(C)CO1 [Carfilzomib] it was 22.4; in that of `COc1nc2ccc(Br)cc2cc1[C@@H](c1ccccc1)[C@@](O)(CCN(C)C)c1cccc2ccccc12` [Bedaquiline fumarate] + CC(C)C[C@H](NC(=O)[C@H](CCc1ccccc1)NC(=O)CN1CCOCC1)C(=O)N[C@@H](Cc1ccccc1)C(=O)N[C@@H](CC(C)C)C(=O)[C@@]1(C)CO1 [Carfilzomib], 22.5; in that of `CC(C)c1nc(N(C)S(C)(=O)=O)nc(-c2ccc(F)cc2)c1C=CC(O)CC(O)CC(=O)[O-].CC(C)c1nc(N(C)S(C)(=O)=O)nc(-c2ccc(F)cc2)c1C=CC(O)CC(O)CC(=O)[O-].[Ca+2]` (stereo not given) [Rosuvastatin Calcium] + CC(C)C[C@H](NC(=O)[C@H](CCc1ccccc1)NC(=O)CN1CCOCC1)C(=O)N[C@@H](Cc1ccccc1)C(=O)N[C@@H](CC(C)C)C(=O)[C@@]1(C)CO1 [Carfilzomib], 19.6.
